G9a block = G9a (human) methyltransferase inhibition. Q96KQ7. G9a H3K9 monomethylation, AlphaScreen, 2 h. Potency, µM (titrated, usually from 102 µM), without a hit: at the highest dose activity, negative = inhibition, actives largely listed as inhibitors. 350,000 tested, 8.8% active. AID 504332; also: % is scaled to controls: 0 for no effect and ±100 for the full control effect; nearly all actives have a fitted effect of over 75% in size
Target sequence (Q96KQ7 913-1193 limits assumed): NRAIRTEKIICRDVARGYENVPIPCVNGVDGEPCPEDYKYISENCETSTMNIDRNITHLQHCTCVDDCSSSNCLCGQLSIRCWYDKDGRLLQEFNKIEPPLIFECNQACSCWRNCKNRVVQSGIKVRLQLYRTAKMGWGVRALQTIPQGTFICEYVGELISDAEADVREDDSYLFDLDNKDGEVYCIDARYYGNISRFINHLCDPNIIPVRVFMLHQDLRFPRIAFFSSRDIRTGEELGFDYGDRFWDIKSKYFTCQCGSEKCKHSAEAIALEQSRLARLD
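Quantitative HTS format: methyltransferase activity on a biotin-tagged H3K9 peptide is measured by AlphaScreen, using a rabbit anti-monomethyl-H3K9 antibody with streptavidin donor and anti-IgG acceptor beads. Final levels are 20 nM enzyme, 500 nM peptide, 20 uM SAM; 2 h RT.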
ALOX12 inh = inhibitors of human 12S-lipoxygenase ALOX12 | P18054 | purified 12hLO, xylenol orange hydroperoxide absorbance | 580,000 tested, 1.1% active | Potency, µM (doses to about 108 µM), for the others: at the highest dose activity change, negative = inhibition, most hits filed as inhibitors | AID 1671190; also: % is scaled to controls: 0 for no effect and ±100 for the full control effect
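Purified human 12hLO (150 nM final) in 25 mM Hepes, 0.01% Triton X-100, pH 7.0 was preincubated 15 min at room temperature with compound. Then 40 uM arachidonic acid was added, 30 min. Hydroperoxide was read by Fe-XO absorbance ratio 573/405 nm.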
Sfp PPTase inh = inhibitors of Bacillus subtilis Sfp phosphopantetheinyl transferase; Q9F4F7; Biochemical Sfp PPTase activity, qHTS; Potency, µM, without a hit: largest response in the series, negative = inhibition, most hits filed as inhibitors; 310,000 tested, 3.5% active; AID 1490;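 also: the enzyme is Sfp with the accession as filed and its product quenches rhodamine fluorescence; 0% = enzyme reaction without inhibitor and -100% = no enzyme wells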
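Reaction rates are the 30-min fluorescence difference (ex 525, em 598 nm) in wells containing 15 nM Sfp, 5 uM rhodamine-CoA and 12.5 uM BHQ-2-YbbR at pH 7.6 with 10 mM MgCl2.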
HP1b binding inh = blocks HP1-beta chromodomain binding to methylated histone tails; P83916; AlphaScreen HP1-beta / biotin-H3K9me3 peptide binding; Potency, µM (titrated, usually from 114 µM), without a hit: at the highest dose activity change, negative = inhibition, actives largely listed as inhibitors; 390,000 tested, 0.56% active; AID 540317; also: nearly all actives have a fitted effect of over 70% in size
Target sequence (P83916 whole entry, looked up): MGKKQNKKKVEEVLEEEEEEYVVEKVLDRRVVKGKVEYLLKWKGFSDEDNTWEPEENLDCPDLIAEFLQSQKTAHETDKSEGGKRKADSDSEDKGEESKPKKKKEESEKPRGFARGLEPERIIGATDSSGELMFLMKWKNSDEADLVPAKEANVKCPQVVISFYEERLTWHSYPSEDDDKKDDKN
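Compound inhibition of the preformed complex between 50 nM HP1-beta and 50 nM biotinylated H3K9me3 peptide was read by AlphaScreen. Buffer was PBS pH 7.4 with 0.01% Tween-20. Incubations ran 30 min at room temperature, with 10 ug/mL donor/acceptor beads.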
JMJD2A Tudor inh = inhibitors of human JMJD2A Tudor domain | AID 504339 | 390,000 tested, 4.4% active | Potency, µM (doses to about 114 µM), for the others: at the highest dose activity change, negative = inhibition, actives largely listed as inhibitors | AlphaScreen JMJD2A-Tudor / H3K4me3 peptide binding | O75164; also: % is scaled to controls: 0 for no effect and ±100 for the full control effect; nearly all actives have a fitted effect of over 50% in size
BAZ2B block = BAZ2B (human) inhibition; Q9UIF8; AlphaScreen BAZ2B-H3K14Ac peptide displacement; Potency, µM (series often up to 114 µM), for inactives: at the highest dose activity change, negative = inhibition, usual class: inhibitors; 360,000 tested, 4.4% active; AID 504333; also: % is scaled to controls: 0 for no effect and ±100 for the full control effect; nearly all actives have a fitted effect of over 60% in size
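AlphaScreen displacement: compounds (up to 110uM) incubated 30 min at room temperature with a preformed 50 nM BAZ2B/50 nM biotinylated H3K14Ac peptide complex in PBS pH 7.4 with Tween-20. Donor and acceptor beads at 10 ug/mL final added, 20 min light-protected before reading.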
Active calls of the source: *; ? = inconclusive; . = no result given; [ ] = remark or other dose. The list is not random: actives were taken first. Their share in the collection is about 8.7%. Calls follow the shape of the dose curve; as a rule, active = well fitted curve in the direction sought with a large enough effect; inconclusive = small, poorly fitted or top-dose-only effect, or another doubt; inactive = no such curve, though single readings can be large; an effect the other way counts as inactive or inconclusive. Potency is read from the fitted curve at half-maximal effect.

SMILES | G9a block | ALOX12 inh | Sfp PPTase inh | HP1b binding inh | JMJD2A Tudor inh | BAZ2B block
Cc1nn(CC(=O)c2cc(C)n(C3CC3)c2C)c(=O)c(C#N)c1C | . | -17% | . | . | . | .
CS(=O)(=O)N(Cc1ccccc1)c1ccc(C(=O)NCCSCc2ccco2)cc1 | 6%[59 µM] | 0% | 28µM* | -3% | ? | ?
COc1ccc(Cn2nnnc2C(c2ccccc2)N2CCN(C3CCCC3)CC2)cc1 (centres undefined) | ? | 8% | -1% | 54% | -3%[11.4 µM] | -37%
CCc1nc2ccc(C(=O)NCCc3ccc(OC)c(OC)c3)cc2nc1CC | -6% | 19% | 1% | -7% | -17% | -15%[57.1 µM]
COc1ccc(NC2=NC(=S)N(c3ccccc3C)C23CCCCC3)cc1 | ? | -5% | -10% | 50% | -6% | -34%
COc1c(Br)cc(F)cc1NC(=O)Cc1coc2cc(C)c(C)cc12 | . | -16% | . | . | . | .
CC1CCN(CCn2c(=S)[nH]c3cc4c(cc3c2=O)OCO4)CC1 | -40% | -3% | -19% | 31% | -10% | .
Cc1ccc(N(Cc2cc3ccc(C)cc3[nH]c2=O)C(=O)c2cccs2)cc1 | 9%[12.7 µM] | . | 10% | 65% | -9% | -9%
O=C(Nc1cccc(OC(F)(F)F)c1)c1cc(-c2ccc[nH]2)n[nH]1 | . | 14µM* | . | . | . | .
Cc1cc(C)c(S(=O)(=O)N2CCN(C(=O)N(C)C)CC2)c(C)c1 | . | -20% | 7.1µM* | 0% | 8% | ?
NC(=O)c1ccc(NC(=O)COC(=O)c2ccc(Cl)nc2)cc1 | 7.9µM* | 1% | . | 24% | -3% | 1%
O=C(COc1cccc2c1CCN(Cc1ccc(Br)cc1)C2=O)NCc1ccco1 | ? | -25% | -13% | -32% | 50µM* | ?
COC(=O)CSc1nnc(CNc2ccc(Cl)cc2)n1Cc1ccccc1 | 56µM* | 21% | 3% | 7% | -21% | ?
O=C(c1cc(-c2ccccc2)nc2ccccc12)N(Cc1ccco1)C1CC1 | . | 33% | . | . | . | .
CN1CCN(C2=C(Cl)C(=O)N(c3ccc(Cl)c(Cl)c3)C2=O)CC1 | 32µM* | . | 4% | 42% | 22µM* | ?
COCCOc1cc(NC(=O)c2nn(C)c(=O)c3ccccc23)ccc1OC | . | 7% | . | . | . | .
C=CC(C)(C)c1c(O)c(CC=C(C)C)c(O)c2c(=O)c3ccc(O)c(O)c3oc12 | . | . | . | -15% | 50µM* | .
O=C(c1ccc([N+](=O)[O-])cc1)N1CCN(C(=O)c2ccco2)CC1 | 4% | -11% | 14% | -7% | -22% | -23%
CCCC[n+]1ccn(-c2nc3ccccc3nc2[N-]S(=O)(=O)c2ccc(Br)cc2)c1 | . | 32% | -1% | 43% | ? | -23%
CCN(CC)C(=O)c1sc2nc(-c3cccs3)cc(-c3cccs3)c2c1N | 32µM* | 40µM* | -6% | 90% | 1% | 7%
O=C1/C(=C/c2cccc(F)c2)CSc2c(F)cccc21 | . | -12% | . | . | . | .
Cc1cc(C)n(CC(=O)NCC2(C)CCOCC2)n1 | . | 37% | . | . | . | .
O=C(CSc1nnc(-c2ccco2)n1Cc1ccccc1)OC1CCCCC1 | 50µM* | -4% | -8% | 2% | -23%[57.1 µM] | ?
COc1ccc(/C=C/C(=O)c2cccc(-n3cnnn3)c2)cc1O | -2% | ? | -4% | 18% | -11% | -5%
C#CCOCCOCCOCCNc1nc(N2CCN(C(=O)CCCCCCCCCCNC(=O)Cn3cc(CCCCCN)nn3)CC2)nc(N2CCN(C(=O)CCCCCCCCCCNC(=O)Cn3cc(C[C@@H](C)O)nn3)CC2)n1 | 13%[2.33 µM] | . | . | -27% | 25µM* | 79µM*
O=C1c2ccccc2-c2onc3c(N4CCN(CCO)CC4)cc(N4CCN(C(=O)c5ccco5)CC4)c1c23 | 28µM* | 17% | 5µM* | ? | 25µM* | 16µM*
CC(=O)N1CCC(C(=O)N2CCC3(CC2)NC(=O)N(c2cccc(Cl)c2)N3)CC1 | . | 1.3µM* | . | . | . | .
